# Laboratory results taken from the supplement of paper PMC8728848.
# The full list was thinned out, with the strongest signals kept by preference.
# Key:
# Assay in all cases: glycan array binding signal (z-score within array); higher = stronger binding
# Conditions in all cases: glycan notation: IUPAC condensed, linker removed; mutation: D57L
# [1] = target: Fuc(a1-2)Gal(b1-3)GlcNAc(b1-2)Man(a1-3)[Fuc(a1-2)Gal(b1-3)GlcNAc(b1-2)Man(a1-6)]Man(b1-4)GlcNAc(b1-4)GlcNAc
# Outline: (§1)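 Glycan array data came from 3228 arrays in the Consortium for Functional Glycomics database, and only arrays with an available protein sequence were kept. Glycan names were put into IUPAC-condensed notation, and columns mapping to the same glycan were averaged. The binding signal is a within-array Z-score, averaged across arrays of one protein sequence run at different concentrations or buffers and across linkers. A negative Z-score can be read as non-binding.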
# [2] = target: Fuc(a1-2)Gal(b1-3)GlcNAc(b1-3)Gal(b1-4)Glc
# Outline: as §1
# [3] = target: Fuc(a1-2)Gal(b1-3)GlcNAc(b1-3)[Gal(b1-4)GlcNAc(b1-6)]Gal(b1-4)Glc
# Outline: as §1
# [4] = target: Fuc(a1-2)Gal(b1-3)GlcNAc(b1-3)[Neu5Ac(a2-6)Gal(b1-4)GlcNAc(b1-6)]Gal(b1-4)Glc
# Outline: as §1
# [5] = target: Fuc(a1-2)Gal(b1-4)Fuc(a1-3)]GlcNAc(b1-2)Man(a1-3)[Fuc(a1-2)Gal(b1-4)[Fuc(a1-3)]GlcNAc(b1-2)Man(a1-6)]Man(b1-4)GlcNAc(b1-4)GlcNAc
# Outline: as §1
# [6] = target: Fuc(a1-2)Gal3S(b1-4)GlcNAc
# Outline: as §1
# [7] = target: Fuc(a1-2)Gal6S(b1-3)GlcNAc6S
# Outline: as §1
# [8] = target: Fuc(a1-2)[Gal(a1-3)]Gal(b1-3)GalNAc(b1-3)Gal(a1-4)Gal(b1-4)Glc
# Outline: as §1
# [9] = target: Fuc(a1-2)[Gal(a1-3)]Gal(b1-4)GlcNAc(b1-2)Man(a1-3)[Fuc(a1-2)[Gal(a1-3)]Gal(b1-4)GlcNAc(b1-2)Man(a1-6)]Man(b1-4)GlcNAc(b1-4)[Fuc(a1-6)]GlcNAc
# Outline: as §1
# [10] = target: Fuc(a1-2)[Gal(a1-3)]Gal(b1-4)GlcNAc(b1-6)GalNAc
# Outline: as §1
# [11] = target: Fuc(a1-3)[Gal3S(b1-4)]GlcNAc6S
# Outline: as §1
# [12] = target: Gal(a1-3)GalNAc
# Outline: as §1
# [13] = target: Gal(b1-3)GalNAc(b1-4)Gal(b1-4)Glc
# Outline: as §1
# [14] = target: Gal(b1-3)GlcNAc(b1-3)Gal(b1-4)GlcNAc
# Outline: as §1
# [15] = target: Gal(b1-3)[Fuc(a1-4)]GlcNAc(b1-2)Man(a1-3)[Gal(b1-3)[Fuc(a1-4)]GlcNAc(b1-2)Man(a1-6)]Man(b1-4)GlcNAc(b1-4)[Fuc(a1-6)]GlcNAc
# Outline: as §1
# [16] = target: Gal(b1-4)GlcNAc(a1-6)Gal(b1-4)GlcNAc
# Outline: as §1
# [17] = target: Gal(b1-4)GlcNAc(b1-2)Man(a1-3)[Man(a1-6)]Man(b1-4)GlcNAc(b1-4)GlcNAc
# Outline: as §1
# [18] = target: Gal(b1-4)GlcNAc(b1-2)Man(a1-6)Man(b1-4)GlcNAc(b1-4)GlcNAc
# Outline: as §1
# [19] = target: Gal(b1-4)GlcNAc(b1-3)Gal(b1-4)GlcNAc(b1-2)[Gal(b1-4)GlcNAc(b1-3)Gal(b1-4)GlcNAc(b1-6)]Man(a1-6)[Gal(b1-4)GlcNAc(b1-3)Gal(b1-4)GlcNAc(b1-2)Man(a1-3)]Man(b1-4)GlcNAc(b1-4)GlcNAc
# Outline: as §1
# [20] = target: Gal(b1-4)GlcNAc(b1-3)Gal(b1-4)GlcNAc(b1-3)Gal(b1-4)GlcNAc(b1-2)Man(a1-3)[Gal(b1-4)GlcNAc(b1-3)Gal(b1-4)GlcNAc(b1-3)Gal(b1-4)GlcNAc(b1-2)Man(a1-6)]Man(b1-4)GlcNAc(b1-4)[Fuc(a1-6)]GlcNAc
# Outline: as §1
# [21] = target: Gal(b1-4)GlcNAc(b1-3)Gal(b1-4)GlcNAc(b1-3)Gal(b1-4)GlcNAc(b1-3)Gal(b1-4)GlcNAc(b1-3)Gal(b1-4)GlcNAc(b1-2)Man(a1-3)[Gal(b1-4)GlcNAc(b1-3)Gal(b1-4)GlcNAc(b1-3)Gal(b1-4)GlcNAc(b1-3)Gal(b1-4)GlcNAc(b1-3)Gal(b1-4)GlcNAc(b1-2)Man(a1-6)]Man(b1-4)GlcNAc(b1-4)[Fuc(a1-6)]GlcNAc
# Outline: as §1
# [22] = target: Gal(b1-4)GlcNAc(b1-3)[GlcNAc(b1-6)]Gal(b1-4)GlcNAc
# Outline: as §1
# [23] = target: Gal3S(b1-3)GalNAc
# Outline: as §1
# [24] = target: Gal3S6S(b1-4)GlcNAc6S
# Outline: as §1
# [25] = target: Gal6S(b1-4)Glc
# Outline: as §1
# [26] = target: Gal6S(b1-4)GlcNAc
# Outline: as §1
# [27] = target: Glc(a1-6)Glc(a1-6)Glc
# Outline: as §1
# [28] = target: Glc(a1-6)Glc(a1-6)Glc(a1-6)Glc
# Outline: as §1
# [29] = target: GlcNAc(b1-2)[GlcNAc(b1-4)]Man(a1-3)[GlcNAc(b1-2)Man(a1-6)]Man(b1-4)GlcNAc(b1-4)GlcNAc
# Outline: as §1
binder,measurement,setting,value
PNGase F (Flavobacterium meningosepticum) (protein) GIPAPADNTVNIKTFDKVKNAFGDGLSQSAEGTFTFPADVTAVKTIKMFIKNECPNKTCLEWDRYANVYVKNKTTGEWYEIGRFITPYWVGTEKLPRGLEIDVTDFKSLLSGNTELKIYTETWLAKGREYSVDFDIVYGTPDYKYSAVVPVVQYNKSSIDGVPYGKAHTLALKKNIQLPTNTEKAYLRTTISGWGHAKPYDAGSRGCAEWCFRTHTIAINNSNTFQHQLGALGCSANPINNQSPGNWTPDRAGWCPGMAVPTRIDVLNNSLIGSTFSYEYKFQNWTNNGTNGDAFYAISSFVIAKSNTPISAPVVTNLDPHHHHHH,glycan array binding signal (z-score),[1],3.35
same,glycan array binding signal (z-score),[2],-0.517
same,glycan array binding signal (z-score),[3],0.038
same,glycan array binding signal (z-score),[4],-0.604
same,glycan array binding signal (z-score),[5],7.24
same,glycan array binding signal (z-score),[6],-0.942
same,glycan array binding signal (z-score),[7],4.52
same,glycan array binding signal (z-score),[8],-0.247
same,glycan array binding signal (z-score),[9],1.68
same,glycan array binding signal (z-score),[10],1.12
same,glycan array binding signal (z-score),[11],-0.29
same,glycan array binding signal (z-score),[12],-0.507
same,glycan array binding signal (z-score),[13],-0.31
same,glycan array binding signal (z-score),[14],-0.079
same,glycan array binding signal (z-score),[15],4.53
same,glycan array binding signal (z-score),[16],-1.25
same,glycan array binding signal (z-score),[17],2.77
same,glycan array binding signal (z-score),[18],0.974
same,glycan array binding signal (z-score),[19],3.43
same,glycan array binding signal (z-score),[20],0.367
same,glycan array binding signal (z-score),[21],0.345
same,glycan array binding signal (z-score),[22],3.02
same,glycan array binding signal (z-score),[23],-0.275
same,glycan array binding signal (z-score),[24],3.81
same,glycan array binding signal (z-score),[25],0.11
same,glycan array binding signal (z-score),[26],-0.941
same,glycan array binding signal (z-score),[27],0.269
same,glycan array binding signal (z-score),[28],1.14
same,glycan array binding signal (z-score),[29],-0.836
